Bioassay records as filed in PubChem.
NPC1 prom act = activates the NPC1 promoter | Potency, µM (series often up to 9.22 µM), for inactives: top-dose activation, actives largely listed as activators | Huh7 NPC1 promoter luciferase reporter, 24 h | 2.4% of 320,000 active | AID 485313; also: % of control where 0% means no effect; nearly all actives have a fitted effect of over 60% in size
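In 1536-well qHTS, Huh7 cells harboring an NPC1 promoter–luciferase construct received compound for 24 h; activation was quantified by luminescence following luciferase reagent addition.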
Rab9 promoter act = activators of Rab9 promoter. Huh7 Rab9 promoter-luciferase reporter, luminescence, 24 h. Potency, µM (doses to about 9.22 µM), inactives show at the top dose activation, negative = inhibition, hits mostly activators. 2.8% of 320,000 active. AID 485297; also: % of control where 0% means no effect; nearly all actives have a fitted effect of over 60% in size
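Promoter activation is measured as luciferase luminescence in Huh7 cells stably transfected with a Rab9 promoter–luciferase construct, following 24 h compound exposure at 37 °C and 10 min reagent incubation at ambient temperature.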
ELG1 genotoxic = inducers of genotoxicity in HEK293T ELG1-luciferase cells. AID 504466. Potency, µM (titrated, usually from 46 µM), without a hit: at the highest dose activity change, positive = activation, hits mostly activators. 1.3% of 330,000 active. HEK293T ELG1-luciferase reporter, luminescence, 16 h; also: % of control where 0% means no effect; nearly all actives have a fitted effect of over 60% in size
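Cells (2,000/well) expressing the ELG1-luciferase fusion are dosed by pin tool and kept 16 hr at 37 °C, 5% CO2. Signal comes from ONE-Glo luciferase reagent after 30 min at room temperature.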
SMN2 splice up = enhancers of SMN2 splice variant expression; 2.8% of 210,000 active; Potency, µM (titrated, usually from 46.1 µM), inactives show top-dose activity change, positive = activation, hits mostly activators; AID 1458; HEK293 SMN2-luciferase splicing reporter, luminescence, 30-36 h; also: % of control where 0% means no effect; nearly all actives have a fitted effect of over 55% in size
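HEK293 cells carry an SMN2 minigene-luciferase reporter in which exon 7 inclusion puts luciferase in frame. Cells were seeded at 2000 cells/well, attached for 10-12 hours, then exposed to compounds for 30-36 hours at 37C before ONE-Glo luminescence.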
FLuc modulator = firefly luciferase modulation, counter-screen for miR-21 project | purified FLuc, Km substrates, luminescence inhibition | Potency, µM (doses to about 57.5 µM), for inactives: at the top dose activity change, negative = inhibition, most hits filed as inhibitors | 6.9% of 360,000 active;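 also: plate controls were vehicle for no effect and reference inhibitor for full effect; nearly all actives have a fitted effect of over 55% in size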
Target sequence (P08659 whole entry, looked up): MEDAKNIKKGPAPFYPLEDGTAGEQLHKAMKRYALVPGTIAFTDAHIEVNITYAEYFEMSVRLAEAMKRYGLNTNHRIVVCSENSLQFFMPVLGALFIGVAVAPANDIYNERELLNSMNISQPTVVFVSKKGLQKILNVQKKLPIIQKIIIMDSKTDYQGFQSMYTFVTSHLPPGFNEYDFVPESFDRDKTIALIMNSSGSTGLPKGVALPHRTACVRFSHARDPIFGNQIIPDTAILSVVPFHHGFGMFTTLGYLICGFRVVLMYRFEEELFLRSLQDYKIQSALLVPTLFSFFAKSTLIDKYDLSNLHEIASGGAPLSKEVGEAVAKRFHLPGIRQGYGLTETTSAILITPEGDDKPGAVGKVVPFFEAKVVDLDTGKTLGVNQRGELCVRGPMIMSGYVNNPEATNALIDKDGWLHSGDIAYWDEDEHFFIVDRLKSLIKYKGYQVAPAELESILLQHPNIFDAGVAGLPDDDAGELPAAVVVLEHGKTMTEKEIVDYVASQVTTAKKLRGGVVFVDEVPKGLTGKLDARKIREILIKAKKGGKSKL
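Biochemical qHTS of compounds, final roughly 60 µM downward over six points, against 10 nM purified firefly luciferase using Km concentrations of substrates (10 uM D-luciferin, 10 uM ATP) in Tris acetate pH 7.5 buffer; luminescence output.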
ELG1 DNA repair = inhibitors of ELG1-dependent DNA repair in HEK293T cells; AID 504467; HEK293T ELG1-luciferase reporter, luminescence, 16 h; DNA damage induced by 5-fluorouridine; 2.3% of 330,000 active; Potency, µM (top dose mostly 46.1 µM), for inactives: at the highest dose activity change, negative = inhibition, usual class: inhibitors; also: % is scaled to controls: 0 for no effect and ±100 for the full control effect; nearly all actives have a fitted effect of over 55% in size
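In this reporter screen, reduction of luminescence relative to DMSO vehicle indicated activity. Compounds and 5-fluorouridine were added together to 2,000 cells per well, incubated for 16 hr at 37 °C, then developed with ONE-Glo.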
The depositor's hits bear a star; [ ] = remark or other dose. Shown are actives, neighbours in structure and some others; about 9.2% of the full set was active somewhere. Calls follow the shape of the dose curve; as a rule, active = well fitted curve in the direction sought with a large enough effect; inconclusive = small, poorly fitted or top-dose-only effect, or another doubt; inactive = no such curve, though single readings can be large; an effect the other way counts as inactive or inconclusive. Potency is read from the fitted curve at half-maximal effect.

`O=C(Nc1ccc(Cl)c(Cl)c1)Nc1ccccn1` gave NPC1 prom act 3.2µM*, Rab9 promoter act 4.5µM*, ELG1 genotoxic inconclusive, FLuc modulator inconclusive and ELG1 DNA repair inconclusive.
Screening Nc1nc2nccc(-c3ccc(Cl)cc3)n2n1 returned NPC1 prom act inconclusive, Rab9 promoter act inconclusive, ELG1 genotoxic inconclusive, SMN2 splice up 9%, FLuc modulator 12µM* and ELG1 DNA repair inconclusive.
Cc1nc2c(oc3ccccc32)c(=O)o1 was read as NPC1 prom act -2%, Rab9 promoter act 2%, ELG1 genotoxic inconclusive, SMN2 splice up 17%, FLuc modulator 21µM* and ELG1 DNA repair inconclusive.
CCc1nc2ccccc2c(C(=O)OCc2nc3ccccc3c(=O)[nH]2)c1C was read as ELG1 genotoxic -10% and ELG1 DNA repair 13µM*.
Screening CCCn1nnnc1COc1ccc(C(N)=O)cc1 returned NPC1 prom act -2%, Rab9 promoter act 9%, ELG1 genotoxic 0%, FLuc modulator -1% and ELG1 DNA repair -4%.
Cn1c(C(=O)N/N=C/c2ccccc2)cc2ccccc21 was read as NPC1 prom act inconclusive, Rab9 promoter act 2.8µM*, ELG1 genotoxic inconclusive, FLuc modulator 2.7µM* and ELG1 DNA repair inconclusive.
Cc1cc(=O)n2nc(N(C)CC(=O)NCc3ccccc3C)sc2n1 was read as SMN2 splice up 5% and FLuc modulator -1%.
`Nc1ccc(-c2nc3ncccc3o2)c(Cl)c1` gave NPC1 prom act 2µM*, Rab9 promoter act 3.2µM*, ELG1 genotoxic 10µM*, SMN2 splice up 13µM*, FLuc modulator 4.8µM* and ELG1 DNA repair inconclusive.
For C=CCNC(=O)c1cc(-c2ccc(Br)cc2)on1 the results were NPC1 prom act 1.3µM*, Rab9 promoter act 0.79µM*, ELG1 genotoxic inconclusive, SMN2 splice up 11µM*, FLuc modulator inconclusive and ELG1 DNA repair inconclusive.
C=CC[C@H](CC(=O)OC(C)(C)C)C(=O)OC[C@@H]1CCCN1C(=O)[C@H](CC=C)CC(=O)N[C@H](CO)Cc1ccccc1 was read as ELG1 genotoxic -1% and ELG1 DNA repair -22%.
`Cc1cc(=O)[nH]c(N/N=C/C=C/c2ccccc2)n1` gave NPC1 prom act 0%, Rab9 promoter act -1%, ELG1 genotoxic -1%, SMN2 splice up -8%, FLuc modulator -10% and ELG1 DNA repair 2%.
For Cc1nn2c(=O)cc(COC(=O)c3ccccc3NC(=O)c3ccccc3C)nc2s1 the results were FLuc modulator -5%.
For Cc1nc(NC(=O)c2cccc(-c3cc4ccccc4oc3=O)c2)ccc1Br the results were NPC1 prom act inconclusive, Rab9 promoter act inconclusive, ELG1 genotoxic 9%, SMN2 splice up inconclusive, FLuc modulator -20% and ELG1 DNA repair inconclusive.
Screening COC(=O)CN1C(=O)C(C)(C)c2cc(S(=O)(=O)Nc3ccc(C(C)C)cc3)ccc21 returned FLuc modulator -2%.
CCN(CC)c1ccc2cc(C(=O)Nc3ccccn3)c(=O)oc2c1 was read as NPC1 prom act 0.32µM*, Rab9 promoter act 0.11µM*, ELG1 genotoxic inconclusive, SMN2 splice up 2.8µM*, FLuc modulator 0.54µM* and ELG1 DNA repair inconclusive.
Screening Cc1cc(C)cc(NS(=O)(=O)c2ccc3[nH]cc(C(=O)NCc4ccco4)c(=O)c3c2)c1 returned NPC1 prom act 2%, Rab9 promoter act -5%, ELG1 genotoxic -34%, SMN2 splice up -58%, FLuc modulator 4% and ELG1 DNA repair 10µM*.
Cc1ccc(C(=O)O/N=C(\N)Cc2ccc([N+](=O)[O-])cc2)c(Cl)c1 was read as NPC1 prom act -3%, Rab9 promoter act -1%, ELG1 genotoxic 4%, FLuc modulator 21µM* and ELG1 DNA repair inconclusive.
O=C(c1cccc(F)c1)N1CCC[C@@]2(CCN(c3ccncc3)C2)C1 was read as SMN2 splice up -9%.
`Cc1ccnc(NC(=O)c2cnc(Cl)c(Cl)c2)c1` gave NPC1 prom act -5%, Rab9 promoter act 10%, ELG1 genotoxic inconclusive, FLuc modulator 17µM* and ELG1 DNA repair 11%.
For Fc1ccccc1-n1ncc2c1ncn1nc(-c3ccccc3Cl)nc21 the results were SMN2 splice up 5% and FLuc modulator 0.95µM*.
Screening NNc1nc2c(-c3ccc(Cl)cc3)nnn2c2ccccc12 returned NPC1 prom act 4µM*, Rab9 promoter act 2.5µM*, ELG1 genotoxic 13%, SMN2 splice up 13µM*, FLuc modulator inconclusive and ELG1 DNA repair inconclusive.
For COc1ccccc1CNc1ncnc2c1cnn2-c1ccc(C)cc1 the results were FLuc modulator 17µM*.
`Cc1ccc(CN2CCSc3ccc(C(=O)NCC(C)c4ccccc4)cc32)cc1` (stereo not given) gave SMN2 splice up inconclusive and FLuc modulator -4%.
For O=C(Nc1cc(C(F)(F)F)ccc1-n1cncn1)c1ccc(F)cc1Cl the results were NPC1 prom act -5%, Rab9 promoter act -4%, ELG1 genotoxic 0%, FLuc modulator -1% and ELG1 DNA repair 0%.
CCOC(=O)N1CCN(C(=O)c2ccc3c(c2)N(Cc2ccccc2F)C(=O)c2ccccc2S3=O)CC1 (stereo not given) was read as SMN2 splice up -1% and FLuc modulator 2%.
CC(=O)c1ccc(N2CCN(C(=O)C3CCN(S(=O)(=O)Cc4ccccc4)CC3)CC2)cc1 was read as NPC1 prom act 1%, Rab9 promoter act 8%, ELG1 genotoxic -6%, FLuc modulator -4% and ELG1 DNA repair 18µM*.
Screening COc1cc(/C=C(\C#N)C(=O)Nc2ccc3c(c2)OCCO3)ccc1O returned NPC1 prom act -5%, Rab9 promoter act 12%, ELG1 genotoxic 5%, FLuc modulator 0.27µM* and ELG1 DNA repair 2%.
